Out of some 420,000 compounds screened, about 50,000 (12%) were called active. Not shown: some 26% with an inconclusive outcome. Many of the other results were omitted from the sample, so actives are more common in it than they were. Values without a mark were called inactive. Calls follow the shape of the dose curve; as a rule, active = well fitted inhibition curve with a large enough effect; inconclusive = small, poorly fitted or top-dose-only effect; inactive = flat fitted curve, though single readings scatter.

Data on 52 compounds can be found in PubChem BioAssay AID686979 (National Center for Advancing Translational Sciences (NCATS), 2013).
% is scaled to controls: 0 for no effect and ±100 for the full control effect; potency is read from the fitted curve at half-maximal effect.

The assay is described as follows: qHTS for Inhibitors of human tyrosyl-DNA phosphodiesterase 1 (TDP1): qHTS in cells in presence of CPT. Also: nearly all actives have a fitted effect of over 55% in size. The conditions noted are these: chicken DT40 Tdp1-/-;hTDP1 cells + 20 nM CPT, ATP luminescence, 48 h; series mostly up to 46.2 µM; activity change, negative = growth inhibition: at the top concentration. In a few lines:
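Cell growth measured by CellTiter-Glo luminescence after a minimum 48 h, 37 C compound exposure with 20 nM CPT in Tdp1-knockout DT40 cells stably expressing hTDP1, seeded 400/well; qHTS titration format.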
With `COc1cccc(OC)c1C(=O)NC(=S)NCc1ccco1`, the “activity change, negative = growth inhibition” value is -1.27%. The same measure, in the same setting: the figure for `O=C(CN1C(=O)c2cccnc2Oc2ccc(Cl)cc21)NCCc1ccccc1` is -25.7%. In the case of `Cc1occc(=O)c1OCc1c(Cl)cccc1Cl`, the “activity change, negative = growth inhibition” value was -17.7%. The same measure, in the same setting: with `CCn1c(SCc2ccccc2)nc2c(c1=O)SCC2` the figure was -21.4%.

Take `Cc1ccsc1C(=O)OCC(=O)Nc1cccc(F)c1`: the “activity change, negative = growth inhibition” value is -4.82%.

Turning to `O=C(O)c1ccc(-n2nc(-c3ccccc3)c3ccccc3c2=O)cc1`, the “activity change, negative = growth inhibition” value was -17.4%. Still for that read-out and setting: the figure for `CC(C)Oc1ccc(C(=O)Nc2cc(=O)n(C)c(=O)n2C)cc1` is 18.5%; for `Cc1ccc(NS(=O)(=O)c2ccc3c(c2)CC(=O)N3)cc1Cl` it is -1.76%; for `CC(=O)Nc1cccc(NC(=O)CSc2cn(CC(=O)N3CCCC3)c3ccccc23)c1` it is -26.7%. `CC(=O)Nc1ccc(NC(=O)CSc2nnc(C3CC3)n2-c2ccccc2)cc1`: the “activity change, negative = growth inhibition” value is -16.4%. Still for that read-out and setting: the figure for `CC(C)c1ccc(C(=O)NCCCc2ccccc2)cc1` is -11.7%.

Regarding `COc1ccc(N2C(=O)CC(N3CCC(C(N)=O)CC3)C2=O)cc1` (configuration not stated), the “activity change, negative = growth inhibition” value is -10.4%.

With `COc1ccc(Nc2ccc3ccccc3c2)cc1`, the “activity change, negative = growth inhibition” value is -8.39%. Still for that read-out and setting: with `Cc1c(C(=O)NCCN2C(=O)S/C(=C\c3cccs3)C2=O)cccc1[N+](=O)[O-]` the figure was -19.9%. On the same count and under the same terms, the figure for `COc1ccccc1NC(=S)NC(=O)C(C)C` is 15.3%. For the compound `COC(=O)[C@@]12C[C@@H](CC(=O)N3CCC(c4ccccc4)CC3)C(=O)N(Cc3ccccc3)C1=CCC(C)(C)C2`, the Potency was 18.4 µM (active).

Turning to `CCc1nc2c(OCCOc3ccccc3)cccn2c1N(C)C(=O)c1cccs1`, the Potency is 25.9 µM (active). On to `CC(C)c1nnc(NC(=O)C2CC(=O)N(CCc3ccc(F)cc3)C2)s1` (configuration not stated), for which the “activity change, negative = growth inhibition” value was 7.52%. `COC(=O)Cn1cc(/C=C/[N+](=O)[O-])c2ccccc21`: the Potency was 10.3 µM (active).

Regarding `COCCn1c(SCC(=O)Nc2ccccc2F)nc2c(c1=O)SCC2`, the “activity change, negative = growth inhibition” value is -16.1%. Turning to `CC(/C=C/C1(O)C(C)CC(=O)CC1(C)C)OC1OC(CO)C(O)C(O)C1O` (configuration not stated), the “activity change, negative = growth inhibition” value is 10.3%. The same measure, in the same setting: the figure for `O=C(NCc1ccccc1)C(c1cccnc1)N(C(=O)c1csnn1)c1ccc(F)cc1` (configuration not stated) is -0.462%; for `O=C(C1CCN(CC2CCCCC2)CC1)N1CCCC1` it is -1.64%.

With `CCc1ccc(NC(=O)c2sc3nc4c(cc3c2N)CN(CC)CC4)cc1`, the Potency is 23.1 µM (active). Turning to `COc1ccccc1CNC(=O)CCCCn1c(=O)c2ccccc2n(CC(=O)Nc2cc(Cl)ccc2C)c1=O`, the Potency is 18.4 µM (active). In the case of `CCCn1nc(C(=O)NNC(=O)CCOc2ccccc2OCC)c2ccccc2c1=O`, the “activity change, negative = growth inhibition” value was 1.4%. As to `Cc1ccc(C(=O)NCCNC(=O)c2cnccn2)cc1`, the “activity change, negative = growth inhibition” value is 8.28%. On to `Cc1ccc(S(=O)(=O)N2CCCC2CO)cc1` (configuration not stated), for which the “activity change, negative = growth inhibition” value is -0.712%. Turning to `CCC(=O)Nc1ccc(C(=O)N2CCN(C(=O)c3ccco3)CC2)cc1`, the “activity change, negative = growth inhibition” value was -9.24%. On to `CC(=O)c1ccc(N2CCN(C(=O)CCNC(=O)Cn3ccc4ccccc4c3=O)CC2)cc1`, for which the “activity change, negative = growth inhibition” value was -22.6%. Consider `COc1ccc(Cl)cc1NC(=O)CCC(=O)c1ccc(C)cc1`, for which the “activity change, negative = growth inhibition” value was -25.1%.

`CCOC(=O)c1sc(=S)n(-c2cccc(OC)c2)c1N`: the Potency is 35.5 µM (active). In the case of `Cc1nnc(SCc2nc3ccccc3nc2C)s1`, the “activity change, negative = growth inhibition” value was -1.33%.

Regarding `COc1ccc(/C=C2\NC(=O)[C@@H]3Cc4ccccc4CN3C2=O)cc1`, the activity change, negative = growth inhibition was -14.1% [at 9.04 µM].

For the compound `COCCNC(=O)c1ccc2c(c1)ncn2-c1ccc(C)c(Cl)c1`, the “activity change, negative = growth inhibition” value was -44.9%. For `CC(C)(C)n1nnnc1C(c1ccc(F)cc1)N1CCN(Cc2ccc3c(c2)OCO3)CC1` (configuration not stated), the “activity change, negative = growth inhibition” value was -17.6%. The same measure, in the same setting: with `CCOc1ccc(C(C)=O)cc1COC(=O)CNC(=O)c1cccs1` the figure was -9.43%; with `CC(=O)Cn1cnc2c(cnn2-c2ccccc2)c1=O`, 6.92%.

In the case of `CCOc1cccc(NC(=O)CC#N)c1`, the “activity change, negative = growth inhibition” value is 11%. With `COc1ccccc1N1CCN(c2ncnc3sc(C)c(-c4ccccc4)c23)CC1`, the Potency was 23.1 µM (active). As to `Cn1c(CNC(=O)c2ccccc2F)nnc1SCc1ccc(F)cc1`, the “activity change, negative = growth inhibition” value was -7.86%. Same read-out and setting: the figure for `Cc1ccccc1CSc1nnc(-c2ccccc2)c(=O)[nH]1` is 6.06%. Still for that read-out and setting: the figure for `CCOC(=O)C1CCN(C(c2ccc(F)cc2)c2sc3nc(-c4ccco4)nn3c2O)CC1` (configuration not stated) is -0.823%.

In the case of `Brc1ccc(OCCn2ccnc2)cc1`, the “activity change, negative = growth inhibition” value is -13.2%. On the same count and under the same terms, the figure for `Cc1ccc(C(=O)N/C(=C\c2cccs2)C(=O)NCCc2ccccn2)cc1C` is -4.71%; for `CC(=O)Nc1ccc(NC(=O)c2sc3nc4c(c(-c5ccc(C)cc5)c3c2N)CCC4)cc1` it is -1.29%; for `Cc1c(OC(C)C(=O)N[C@@H](Cc2ccccc2)C(=O)O)ccc2c3c(c(=O)oc12)CCCC3` (some centres not stated) it is 2.76%. As to `CCc1ccc2ncc3c(-c4ccc(C)cc4)nn(CC(=O)NCc4ccccc4)c3c2c1`, the “activity change, negative = growth inhibition” value is -20.3%. Turning to `O=C(N[C@@H](Cc1c[nH]c2ccccc12)C(=O)O)OCC1c2ccccc2-c2ccccc21`, the “activity change, negative = growth inhibition” value was 6.57%. For the compound `O=C(CN1C(=O)COc2ccc(Cl)cc21)Nc1ccc(N2CCOCC2)cc1`, the “activity change, negative = growth inhibition” value was -2.92%. For the compound `Fc1ccccc1C(c1nnnn1Cc1ccc2c(c1)OCO2)N1CCN(Cc2ccccc2)CC1` (configuration not stated), the Potency is 14.6 µM (active).

With `Cc1csc(-c2coc3cc(O[C@@H]4O[C@H](CO)[C@@H](O)[C@@H](O)[C@H]4O)ccc3c2=O)n1`, the activity change, negative = growth inhibition is 8.48% [at 9.04 µM].
